# Data as given in ChEMBL document CHEMBL2218924, “A broad activity screen in support of a chemogenomic map for kinase signalling research and drug discovery” (Biochem J, 2013).
# Target: Tyrosine-protein kinase Blk (Homo sapiens) (UniProt P51451)
# Conditions: at 10 µM
# Chain of Tyrosine-protein kinase Blk (Homo sapiens) (P51451 2-505 limits assumed): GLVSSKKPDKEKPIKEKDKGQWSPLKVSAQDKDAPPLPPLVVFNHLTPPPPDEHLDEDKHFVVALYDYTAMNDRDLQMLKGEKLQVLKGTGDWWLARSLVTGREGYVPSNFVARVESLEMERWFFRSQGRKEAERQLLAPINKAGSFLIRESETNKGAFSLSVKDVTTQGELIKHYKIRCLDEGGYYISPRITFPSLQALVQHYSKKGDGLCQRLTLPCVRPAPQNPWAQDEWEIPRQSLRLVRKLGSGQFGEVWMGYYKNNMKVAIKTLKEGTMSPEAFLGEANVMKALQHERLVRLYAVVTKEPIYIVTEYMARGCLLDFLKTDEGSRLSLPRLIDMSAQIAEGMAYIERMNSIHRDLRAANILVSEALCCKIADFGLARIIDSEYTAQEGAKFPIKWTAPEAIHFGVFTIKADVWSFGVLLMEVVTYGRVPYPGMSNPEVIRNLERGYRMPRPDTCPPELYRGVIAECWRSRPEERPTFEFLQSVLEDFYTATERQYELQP
row,SMILES,residual activity
1,CCc1nc(-c2ccc(OC)cc2)[nH]c1-c1ccncc1,79%
2,c1cc(-c2cnn3cc(-c4ccc(OCCN5CCCCC5)cc4)cnc23)ccn1,4%
3,COC(=O)[C@@]1(O)C[C@H]2O[C@]1(C)n1c3ccccc3c3c4c(c5c6ccccc6n2c5c31)C(=O)NC4,0%
4,O=C1c2ccccc2-c2nc3nnnn3nc21,47%
5,O=[N+]([O-])/C=C/c1ccc2c(c1)OCO2,96%
6,C[S+]([O-])c1ccc(-c2nc(-c3ccc(F)cc3)c(-c3ccncc3)[nH]2)cc1 (stereo unspecified),55%
7,CC(C)[C@H](CO)Nc1nc(Nc2cccc(Cl)c2)c2ncn(C(C)C)c2n1,2%
8,O=c1[nH]c2ccccc2n1C1CCN(Cc2ccc(-c3nc4cc5[nH]cnc5cc4nc3-c3ccccc3)cc2)CC1,50%
9,COc1cc(OC)c(/C=C2\C(=O)Nc3ccccc32)c(OC)c1,81%
10,N/C(=N\[N+](=O)[O-])N/N=C\c1ccc(-c2cccc([N+](=O)[O-])c2)o1,89%
11,COc1ccc2c(c1)/C(=C/c1cnc[nH]1)C(=O)N2,22%
12,CCn1cnc2c(Nc3cccc(Cl)c3)nc(N[C@@H]3CCCC[C@@H]3N)nc21,2%
13,CC(C)(C)c1cc(C=C(C#N)C#N)cc(Br)c1O,36%
14,O=C1Nc2ccc3ncsc3c2/C1=C/c1c[nH]cn1,5%
15,COc1cc2ncnc(Nc3ccc(OCc4ccccc4)cc3)c2cc1OC,18%
16,COc1ccc2c(c[n+](C)c3c4cc5c(cc4ccc23)OCO5)c1OC,90%
